Reference: PubChem BioAssay
“And” between values parts separate entries of the source, which are not always exact repeats. Equal entries are not always repeated. The source made the active and inactive calls. Unless noted, no rule for the calls is given here.

Key:
[1] = hESC survival regulators, cell-based (AID 493140); conditions: human embryonic stem cell survival screen; stronger effect = higher value;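 also: cells exposed to compounds for four days before counting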
[2] = sensitizers of A549 cells to miR-34 induction, primary screen, imaging, A549 dox-inducible miR-34, nuclei and caspase counts (AID 1347080;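 active = compounds whose cell count with miR-34 switched on is under 0.7 times the count with it off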); conditions: A549 miR-34 inducible, Hoechst nuclei count, 48 h
[3] = inhibitors of Cryptococcus chitosan production, flow cytometry, Cibacron Brilliant Red staining (AID 1347148); conditions: Cryptococcus neoformans chitosan, stronger effect = lower value; at 10 µM unless noted;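 also: compound exposure lasted three days at 37 degrees C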
[4] = circadian clock period modulators, cell-based, LOPAC library, luminescence reporter (AID 2774); conditions: circadian reporter cells, at 7 µM, actives lie on both sides;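 also: values are relative to mean of DMSO wells on each plate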
[5] = system: Hepatitis C virus NS3 helicase; assay: HCV NS3 helicase inhibitors, primary screen, biochemical, fluorescence polarization, LOPAC1280 library (AID 687035; in the data active = inhibition above about 37%); conditions: Purified HCV NS3 helicase, Cy5-dT15 ssDNA binding fluorescence polarization; stronger effect = higher value; concentration not given here
[6] = Cy5 fluorescence quenching or enhancement artefacts, artefact control for HCV NS3 helicase inhibitor project, biochemical, LOPAC1280 (AID 687037); conditions: Cy5-DNA-NS3h complex fluorescence interference counterscreen
[7] = phospholipid biosynthesis inhibitors in animal cells, primary screen, cell-based, LOPAC library, screen 4 (AID 1347384); conditions: phospholipid biosynthesis inhibition screen, at 10 µM
[8] = viability rescue of complex I mutant cybrids, primary screen, cell-based, galactose medium, ATP luminescence (AID 1645843;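 active = z-score of at least 1.8 in each of two replicates, scored against plate mean and spread of sample wells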;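 also: positive z means more ATP and so rescue of galactose-driven cybrid death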); conditions: complex I mutant cybrid cells, 72 h, stronger effect = higher value
[9] = molecular target: Mitogen-activated protein kinase 7 (Homo sapiens) (UniProt Q13164); assay: ERK5 transactivation activators in reporter cells, primary screen, cell-based, HTS (AID 1508626;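 active = luciferase signal above three times the same-plate solvent-only control wells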;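 also: luciferase driven by Gal4-ERK5 fusion binding five Gal4 sites before minimal TATA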); conditions: HeLa Gal4-ERK5 transactivation, 18 h, at 5 µM, stronger effect = higher value
Chain of Mitogen-activated protein kinase 7 (Homo sapiens) (Q13164 whole entry, looked up, the tested form may be a part): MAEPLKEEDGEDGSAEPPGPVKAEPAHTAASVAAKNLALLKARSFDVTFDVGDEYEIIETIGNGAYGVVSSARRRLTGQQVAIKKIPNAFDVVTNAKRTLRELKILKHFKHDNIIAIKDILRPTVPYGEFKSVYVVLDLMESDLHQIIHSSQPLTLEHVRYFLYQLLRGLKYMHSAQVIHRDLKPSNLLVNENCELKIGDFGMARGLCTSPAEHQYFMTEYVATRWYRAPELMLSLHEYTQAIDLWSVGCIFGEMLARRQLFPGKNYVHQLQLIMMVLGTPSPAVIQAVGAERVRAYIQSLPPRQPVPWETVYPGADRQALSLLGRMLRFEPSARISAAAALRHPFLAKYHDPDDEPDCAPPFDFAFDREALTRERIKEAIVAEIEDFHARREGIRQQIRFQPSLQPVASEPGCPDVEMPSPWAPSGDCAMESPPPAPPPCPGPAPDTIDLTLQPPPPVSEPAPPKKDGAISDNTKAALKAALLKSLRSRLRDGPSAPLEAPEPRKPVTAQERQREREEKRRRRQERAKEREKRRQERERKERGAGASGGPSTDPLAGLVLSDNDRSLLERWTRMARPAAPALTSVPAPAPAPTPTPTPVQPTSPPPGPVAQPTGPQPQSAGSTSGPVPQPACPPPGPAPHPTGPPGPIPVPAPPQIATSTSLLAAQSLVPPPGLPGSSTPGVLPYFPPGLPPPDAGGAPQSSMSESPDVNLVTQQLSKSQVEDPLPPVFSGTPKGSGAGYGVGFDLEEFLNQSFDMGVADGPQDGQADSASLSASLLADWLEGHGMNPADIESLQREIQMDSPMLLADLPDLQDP

[10] = survival rescue of mitochondrial mutant cells in low glucose, primary screen, MELAS cybrids, Rieske KO mouse fibroblasts, CellTiter-Glo (AID 1508586;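 active = mean z-score across replicates of 1.96 or higher in either the MELAS or the Rieske mutant cell line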;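 also: z relative to plate mean and SD of compound and empty wells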)
[11] = liver-stage malaria parasite growth inhibition, primary screen, cell-based, HepG2, luciferase luminescence, HepG2 viability (AID 624349; in the data active = parasite load remaining mostly below about 12%, no sharp cut-off; inactive = mostly above about 10%;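 also: 100% = mean of DMSO negative control wells on the same plate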); conditions: P. berghei liver stage in HepG2, luciferase luminescence, concentration not given here; parasite load remaining: stronger effect = lower value; viability: measured here: HepG2 viability without parasites
[12] = stronger effect = lower value, cell number ratio, induced over uninduced
[13] = measured here: relative caspase fold change +Dox/-Dox
[14] = measured here: total cells with miR-34 induction, stronger effect = lower value
[15] = measured here: total cells without miR-34 induction

## CCCCC/C=C\CC1OC1CCCCCCCC(=O)O (stereo not given)
[1]
  survival: 79.6 (inactive)
[2]; [12]
  fold change: 0.903 (inactive)
[2]; [13]
  fold change: 1.25
[2]; [14]
  cell count: 5290
[2]; [15]
  cell count: 5850
[3]
  fold fluorescence: 2.8 [at 1 µM] (inactive)

## CCCCC/C=C\CC1OC1C/C=C\C/C=C\CCCC(=O)O (stereo not given)
[1]
  survival: 104 (inactive)
[2]; [12]
  fold change: 1.05 (inactive)
[2]; [13]
  fold change: 1.1
[2]; [14]
  cell count: 5770
[2]; [15]
  cell count: 5500
[3]
  fold fluorescence: 6.17 [at 1 µM] (inactive)

## CCCCC/C=C\C/C=C\CCCCCCCC(N)=O
[1]
  survival: 66.5 (inactive)
[2]; [12]
  fold change: 0.981 (inactive)
[2]; [13]
  fold change: 1.16
[2]; [14]
  cell count: 6200
[2]; [15]
  cell count: 6320
[3]
  fold fluorescence: 4.31 (inactive)

## CCCCC/C=C\C/C=C\C/C=C\C=C\C(=O)CCCC(=O)O
[1]
  survival: 84.8 (inactive)
[2]; [12]
  fold change: 0.886 (inactive)
[2]; [13]
  fold change: 1.22
[2]; [14]
  cell count: 5820
[2]; [15]
  cell count: 6560
[3]
  fold fluorescence: 3.82 [at 1 µM] (inactive)

## CCCCCCCCCCOCCC(=O)O
[1]
  survival: 53.3 (inactive)
[2]; [12]
  fold change: 0.905 (inactive)
[2]; [13]
  fold change: 1.29
[2]; [14]
  cell count: 5410
[2]; [15]
  cell count: 5970
[3]
  fold fluorescence: 6.36 (inactive)

## C=CC1CN2CCC1C[C@@H]2[C@H](O)c1ccnc2ccc(OC)cc12 (stereo not given in full)
[2]; [12]
  fold change: 0.899 (inactive)
[2]; [13]
  fold change: 1.42
[2]; [14]
  cell count: 4890
[2]; [15]
  cell count: 5440
[3]
  fold fluorescence: 5.27 [at 154.1 µM] (inactive)

## COc1c(C=O)c(O)cc2c1C(=O)c1ccccc1C2=O
[1]
  survival: 93.2 (inactive)
[2]; [12]
  fold change: 0.91 (inactive)
[2]; [13]
  fold change: 0.797
[2]; [14]
  cell count: 2810
[2]; [15]
  cell count: 3080
[3]
  fold fluorescence: 5.22 [at 177.1 µM] (inactive)

## CCCCC/C=C\CC(O)/C=C/c1cccc(CC(O)CCCCO)n1 (stereo not given)
[4]
  period change: 0.025 h (inactive)
[1]
  survival: 97.4 (inactive)
[5]
  inhibition: -1% (inactive)
[6]
  fluorescence ratio (interference): 0.9 (inactive)
[2]; [12]
  fold change: 0.988 (inactive)
[2]; [13]
  fold change: 1.4
[2]; [14]
  cell count: 5690
[2]; [15]
  cell count: 5760
[3]
  fold fluorescence: 3.69 [at 1 µM] (inactive)

## COCCCCCCCCCCCC(=O)O
[1]
  survival: 81.7 (inactive)
[2]; [12]
  fold change: 0.981 (inactive)
[2]; [13]
  fold change: 1.11
[2]; [14]
  cell count: 5900
[2]; [15]
  cell count: 6020
[3]
  fold fluorescence: 7.84 (inactive)

## CC(C)[C@@H]1NC(=O)[C@H](Cc2ccccc2)NC(=O)[C@@H](CC(=O)O)NC(=O)CNC(=O)[C@H](CCCN=C(N)N)NC1=O
[2]; [12]
  fold change: 1.03 (inactive)
[2]; [13]
  fold change: 0.655
[2]; [14]
  cell count: 1320
[2]; [15]
  cell count: 1280
[3]
  fold fluorescence: 6.81 [at 87 µM] (inactive)

## CCCCCC(=O)/C=C/C=C\CCCCCCCC(=O)O
[1]
  survival: 99.8 (inactive)
[2]; [12]
  fold change: 0.995 (inactive)
[2]; [13]
  fold change: 1.29
[2]; [14]
  cell count: 5630
[2]; [15]
  cell count: 5650
[3]
  fold fluorescence: 4.25 [at 1 µM] (inactive)

## CCCCCCCCCCCCCCCCOC[C@H](CO)OC(C)=O
[2]; [12]
  fold change: 0.961 (inactive)
[2]; [13]
  fold change: 1.5
[2]; [14]
  cell count: 5130
[2]; [15]
  cell count: 5340
[3]
  fold fluorescence: 4.43 (inactive)

## CCCCCCCCCCCCCCCC(=O)N[C@H](CN1CCOCC1)[C@H](O)c1ccccc1
[1]
  survival: 83.7 (inactive)
[2]; [12]
  fold change: 1 (inactive)
[2]; [13]
  fold change: 1.57
[2]; [14]
  cell count: 5590
[2]; [15]
  cell count: 5590
[3]
  fold fluorescence: 5.42 (inactive)

## CCCCC/C=C\C[C@H](O)/C=C/C=C\C/C=C\CCCC(=O)O
[1]
  survival: 93.5 (inactive)
[2]; [12]
  fold change: 0.969 (inactive)
[2]; [13]
  fold change: 1.13
[2]; [14]
  cell count: 5180
[2]; [15]
  cell count: 5340
[3]
  fold fluorescence: 4.99 [at 1 µM] (inactive) and 5.6 [at 1 µM] (inactive)

## CCCCCCCCCCCCCCC[C@H](O)[C@H](N)CO
[4]
  period change: -0.08 h (inactive)
[5]
  inhibition: 4% (inactive)
[6]
  fluorescence ratio (interference): 0.9 (inactive)
[2]; [12]
  fold change: 0.911 (inactive)
[2]; [13]
  fold change: 1.55
[2]; [14]
  cell count: 1060
[2]; [15]
  cell count: 1170
[3]
  fold fluorescence: 8.12 (inactive)
[7]
  outcome: inactive
[8]
  z-score: -0.39 (inactive)

## CCCCC/C=C\C/C=C\C/C=C\C/C=C\CCCC(=O)O[C@@H](CO)COC(=O)CCCCCCCCCCCCCCCCC
[1]
  survival: 92.4 (inactive)
[2]; [12]
  fold change: 0.967 (inactive)
[2]; [13]
  fold change: 1.14
[2]; [14]
  cell count: 5940
[2]; [15]
  cell count: 6140
[3]
  fold fluorescence: 5.53 (inactive)

## CC(C)c1cccc(O)c(=O)c1
[2]; [12]
  fold change: 0.903 (inactive)
[2]; [13]
  fold change: 1.02
[2]; [14]
  cell count: 1840
[2]; [15]
  cell count: 2030
[3]
  fold fluorescence: 10.2 [at 304.5 µM] (inactive)
[9]
  luciferase signal: 44 AU (inactive)

## CCCCC[C@H](O)C/C=C1/C(=O)C=C[C@@H]1C/C=C\CCCC(=O)O
[1]
  survival: 95.5 (inactive)
[2]; [12]
  fold change: 0.887 (inactive)
[2]; [13]
  fold change: 0.855
[2]; [14]
  cell count: 5300
[2]; [15]
  cell count: 5980
[3]
  fold fluorescence: 4.79 (inactive)

## CCCCC/C=C\C/C=C\CC1OC1C/C=C\CCCC(=O)O (stereo not given)
[1]
  survival: 95.7 (inactive)
[2]; [12]
  fold change: 1.01 (inactive)
[2]; [13]
  fold change: 1.19
[2]; [14]
  cell count: 5810
[2]; [15]
  cell count: 5750
[3]
  fold fluorescence: 5.26 [at 1 µM] (inactive)

## CCCCC/C=C\C/C=C\CCCCCCCC(=O)NCC(=O)O
[1]
  survival: 52.3 (inactive)
[2]; [12]
  fold change: 0.95 (inactive)
[2]; [13]
  fold change: 1.28
[2]; [14]
  cell count: 6210
[2]; [15]
  cell count: 6540
[3]
  fold fluorescence: 3.7 (inactive)

## CCOC(=O)C1OC1C(=O)NC(CC(C)C)C(=O)NCCC(C)C (stereo not given)
[2]; [12]
  fold change: 0.903 (inactive)
[2]; [13]
  fold change: 0.67
[2]; [14]
  cell count: 8060
[2]; [15]
  cell count: 8930
[3]
  fold fluorescence: 5.77 [at 146 µM] (inactive)
[10]; MELAS cybrid survival, CellTiter-Glo 48 h, stronger effect = higher value
  z-score: -0.522 (inactive)
[10]; Rieske KO mouse fibroblast survival, CellTiter-Glo 72 h
  z-score: -1.31

## CCCCCCCCCCCCCC(=O)N[C@@H](C)[C@H](O)c1ccccc1
[1]
  survival: 95 (inactive)
[2]; [12]
  fold change: 0.995 (inactive)
[2]; [13]
  fold change: 0.985
[2]; [14]
  cell count: 6160
[2]; [15]
  cell count: 6200
[3]
  fold fluorescence: 3.67 (inactive) and 4.53 (inactive)

## COC(=O)CNC(=O)C(=O)OC
[2]; [12]
  fold change: 0.976 (inactive)
[2]; [13]
  fold change: 1.36
[2]; [14]
  cell count: 6040
[2]; [15]
  cell count: 6190
[3]
  fold fluorescence: 3.39 (inactive)

## NC(N)=NCCNS(=O)(=O)c1cccc2cnccc12
[1]
  survival: 124 (inactive)
[11]
  parasite load remaining: 46.9% (inactive)
  viability: 111%
[2]; [12]
  fold change: 0.914 (inactive)
[2]; [13]
  fold change: 0.868
[2]; [14]
  cell count: 2220
[2]; [15]
  cell count: 2430
[3]
  fold fluorescence: 3.91 [at 170.4 µM] (inactive)
